Measured values taken from the supplement of paper PMC6555819.

test system: VDR:RXRa (NR concentration 270 nM, RXRa partner concentration 90 nM); test: PBM binding z-score (relative to random genomic background probes); higher = stronger binding; sequences stand for … in GC…GCGATTGACAGCGTAGAATGAAGG
Description: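 Protein-binding microarray (Agilent 4x180K custom design, double-stranded 60-nt probes: 5' GC cap, 34-nt variable region, 24-nt constant primer region; full probe sequence given). Purified or IVT nuclear receptor:RXRα heterodimers (3:1 NR:RXRα, mostly 270:90 nM) or homodimers were incubated for 1 h in PBS with 2% milk and no ligand, then detected with Alexa488 antibodies. Fluorescence from o1-orientation probes (~5 replicates averaged) was converted to z-scores against 500 random hg19 background probes. Variable regions are seed direct-repeat (DR0–DR5) sites, all their single-nucleotide variants and half-site ablations.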

Sequence	PBM binding z-score
TCAGATAGGTAAAAGGTGAAAGTCGGTGTGGTAA	0.851
CGTCCAAGGTCAGCAGGTCAGTGAGAGCGACGTG	4.04
TGAATCAGGTTAAAGATCAGGGAACGTGGCGTCG	0.238
AATACAGGGTCATCGAAGGCCAGAGTACGCACAG	5.49
CCTAGTTGGACAAGGTCACACACGCTATAGGTAC	4.08
CGAACTAGGTCATCCAGGCCAGTGAATACATTGA	3.97
CCGACAGGGGCAAGGTTACCATAACGCACAGCCA	0.616
TCTTGTAGATCATAGGTTAAGAAAGCCGAAGCCT	0.86
TCTGCTAGGTCAGTTGGTCAGCTAACGAGCTGCC	0.166
TCAAATAGGTAAACAGGTGAAAGTCCGTAAGTTA	1.18
TAGCCTAGGTCATTCGGCCAGTATAGTACGCATC	2.24
CCTTACGGGTCAAGGCTATAGCACGGGTGGTACG	2.77
ATCAAAAGGTCGTGAGGTGAGTATACAGAAAGGC	3.92
CTCGAAAGGTTGTGCTCAGGTGAGTATACCAAAC	0.214
ACTTACGGGTCAATGAGGTTATAGCACGCGTATA	7.74
CCTAGTTGGTCAGGAGGTCACACACCGGATATGA	4.06
CCTACTGGGCCACGATAGGTCATTGATTCAGTGA	1.15
GCTTGTAGACCAAGGTTAAGAAAGACTAAGCTAA	0.0143
CCTTACGGGTCACTGACAGGTTATAACATTTGGA	3.84
AGTCAAAGTTCATCTAGGTAGCGTAAGATATGCT	4.94

Sequence	PBM binding z-score
GTACCAAGGTGAATAAGTCGTTGATGAGTAGGCG	0.0767
TTACCAATGTGAAGGTCGTTGATCCCTCTGTAGA	1.17
CTCGAGAGGTCGGTTGAGGTGAGTATACGGATAA	2.59
GCTGCTAGGTCAACTGATGGTAAGCTAAAGCTCG	1.23
TCTGCTAGGTCAGTTGGTCAGATAACGAGCTGCC	0.238
ATCTCTAGGTAACCAAGTGCAGTGAATGCCGAAC	1.3
GCGACTGGGGCGTCAGCAGGTTACCATAACTTAA	-0.382
GAGACAGGGTCAAGGCCAGAGTACGCGTATTGAT	4.4
ATCGTAAGGTCGAGGTGAGTATAGAGAAAGGGAA	1.99
CGAACTAGGTCTTCCAGGACAGTGAATACATTGA	-0.0143
ACAGACAAGTGATGAAGGTAACTCAGGCTATCAT	-0.0224
TTACCAAGGTGACGGTCGTTGATCCCTCTGTAGA	0.0426
GCTGCTAGGTCAACTGATGGACAGCTAAAGCTCG	1.27
ATATGTAGGTTAGCTGGGGTCATTCGGACTAGGC	6.4
AGAATAAGGTTATTAAGATCAGGGAATTGCGGTC	1.95
CGAACGAGGGCATGAGTTGATAGCAAATGCCGAT	1.43
ATCTCTAGGCAACCAAGTTCAGTGAATGCCGAAC	2.1
GATACATGGTCAGCTAGAGGCCAGAGTATGGAAA	-0.32
CCTAATGGGCCATCAGGTCATTGATATCAACGTT	2.04
TCATATAGGTAAATGCTAGGTGAAAATCCGATCT	0.793
